The values that follow come from the supplement of paper PMC8253809.

Values joined by “and” are separate entries in the source; they are usually repeats but may differ in a detail not shown here. Equal entries are not always repeated.

Assay in all cases: growth inhibition (% activity, log2 RLU normalised to DMSO / staurosporine); higher = more growth inhibition
What all share (details): 33 µM

One assay has as its system DIPGX29 (H3.3 K27M diffuse intrinsic pontine glioma line). In a few lines:
(§1)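 On Geltrex-coated 384-well plates, pHGG cell lines and H9-derived neural stem cells were grown with approved drugs pinned in at a single final concentration of about 33 μM, in triplicate, for 7 days at 37 °C, 5% CO2. Per-plate normalisation of log2-transformed CellTiter-Glo luminescence to % activity between solvent and positive control wells followed. Each growth-inhibition value is the median over the replicates.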

The test system of the next assay is DIPGX37 (H3.3 K27M diffuse intrinsic pontine glioma line). In a few lines: as §1
The test system of another assay is DIPGX7 (H3.3 K27M diffuse intrinsic pontine glioma line). The method, boiled down: as §1
The next assay has as its system DIPGX9 (diffuse intrinsic pontine glioma line). The method, boiled down: as §1
Another assay has as its system HGGX39 (paediatric high-grade glioma line). The method, boiled down:
as §1

For another assay, the system named is HGGX6 (H3.3 G34R paediatric high-grade glioma line). In a few lines: as §1
A further assay relates to HNSC. In a few lines: as §1
For the next assay, the system named is SUDIPGIV (diffuse intrinsic pontine glioma line)
In a few lines:
as §1

A further assay deals with SUDIPGVI (diffuse intrinsic pontine glioma line)
The method, boiled down: as §1

The test system of another assay is SUDIPGXIII (diffuse intrinsic pontine glioma line)
In a few lines: as §1

As to `CC1(C)S[C@@H]2[C@H](NC(=O)[C@H](NC(=O)N3CCNC3=O)c3ccccc3)C(=O)N2[C@H]1C(=O)O`, the growth inhibition in the assay on DIPGX29 is -0.235%; in the assay on DIPGX37, 0.459%; in the assay with DIPGX7 it was -0.00643%; in the assay on DIPGX9, 0.298%; in the assay with HGGX39, 1.59%; with HGGX6, -0.0472%. The growth inhibition is -1.56% in the assay with HNSC, -0.88% in the assay on SUDIPGIV, -1.06% in the assay with SUDIPGVI and -0.815% in the assay with SUDIPGXIII.

With `CCC[C@H](NC(=O)[C@@H]1[C@H]2CCC[C@H]2CN1C(=O)[C@@H](NC(=O)[C@@H](NC(=O)c1cnccn1)C1CCCCC1)C(C)(C)C)C(=O)C(=O)NC1CC1`, the growth inhibition amounted to 0.654% with DIPGX29; 1.66% in the assay on DIPGX37; 1.2% with DIPGX7; 1.41% with DIPGX9; 1.74% with HGGX39; 2.24% with HGGX6. In addition, the growth inhibition in the assay on HNSC is 3.02%; in the assay on SUDIPGIV, 0.139%; with SUDIPGVI, 1.78%; in the assay on SUDIPGXIII, -0.0315%.

For the compound `CCOC(=O)[C@H](CCc1ccccc1)N[C@H]1CS[C@H](c2cccs2)CN(CC(=O)O)C1=O`, the growth inhibition was -2.15% with DIPGX29; 0.457% with DIPGX37; 0.303% in the assay with DIPGX7; -0.286% in the assay with DIPGX9; 0.0238% in the assay with HGGX39; 0.0397% in the assay with HGGX6. In addition, the growth inhibition in the assay on HNSC is 1.94%; in the assay with SUDIPGIV, -0.624%; with SUDIPGVI, -2.82%; in the assay on SUDIPGXIII, 0.0387%.

For `CN1C(C(=O)Nc2ccccn2)=C(O)c2sccc2S1(=O)=O`, the growth inhibition in the assay on DIPGX29 is -1.4%; with DIPGX37 it was 1.63%; in the assay on DIPGX7, -0.195%; with DIPGX9 it was 1.24%; in the assay on HGGX39, 0.358%; with HGGX6 it was 0.485%. Moreover, the growth inhibition in the assay on HNSC was -0.824%; with SUDIPGIV it was -4.89%; in the assay with SUDIPGVI it was 0.891%; in the assay with SUDIPGXIII it was -0.625%.

Take `NCCCCCC(=O)O`: the growth inhibition with DIPGX29 stood at 0.867%; in the assay on DIPGX37 it was 2.56%; in the assay with DIPGX7, 2.76%; in the assay with DIPGX9, 1.09%; with HGGX39, 2.5%; with HGGX6, 4.7%. Also, the growth inhibition with HNSC was 0.436%; in the assay with SUDIPGIV, 1.23%; with SUDIPGVI it was 0.903%; with SUDIPGXIII it was -1.64%.

For the compound `CCN(CC)CC#CCOC(=O)C(O)(c1ccccc1)C1CCCCC1` (configuration not stated), the growth inhibition is 7.11% and -0.14% with DIPGX29; -0.636% and -1.02% with DIPGX37; 8.09% and 5.01% in the assay on DIPGX7; 1.99% and -2.12% in the assay on DIPGX9; 4.03% and -0.183% in the assay on HGGX39; 1.74% and -0.191% in the assay with HGGX6. The growth inhibition was 3.76% and -2.81% in the assay on SUDIPGIV; -0.8% and -5.89% in the assay with SUDIPGVI; 1.45% and 2.55% in the assay with SUDIPGXIII.

Turning to `CC(=O)OCC(=O)[C@@]12OC(C)(C)O[C@@H]1C[C@H]1[C@@H]3C[C@H](F)C4=CC(=O)C=C[C@]4(C)[C@@]3(F)[C@@H](O)C[C@@]12C`, the growth inhibition was 0.7% with DIPGX29; 2.1% in the assay on DIPGX37; -1.12% in the assay on DIPGX7; 3.42% in the assay on DIPGX9; 2.3% in the assay on HGGX39; -0.607% in the assay with HGGX6. The growth inhibition was 5.54% with HNSC, -2.88% in the assay on SUDIPGIV, 0.11% in the assay on SUDIPGVI and 2.76% in the assay with SUDIPGXIII.

Consider `Cc1ccc(C(=O)Nc2ccc(CN3CCN(C)CC3)c(C(F)(F)F)c2)cc1C#Cc1cnc2cccnn12`, for which the growth inhibition in the assay with DIPGX29 came out at 60.2%; in the assay on DIPGX37 it was 59.1%; in the assay with DIPGX7, 51.4%; with DIPGX9, 56.7%; with HGGX39, 56.8%; in the assay on HGGX6 it was 50%. Further, the growth inhibition in the assay with HNSC was 62.7%; in the assay with SUDIPGIV, 18.6%; in the assay on SUDIPGVI, 6.05%; in the assay on SUDIPGXIII it was 22.9%.

As to `CCCc1nc(C(C)(C)O)c(C(=O)OCc2oc(=O)oc2C)n1Cc1ccc(-c2ccccc2-c2nnn[nH]2)cc1`, the growth inhibition is -1% in the assay on DIPGX29; 0.0168% with DIPGX37; -0.622% in the assay with DIPGX7; 0.493% with DIPGX9; -1.5% in the assay on HGGX39; -3.62% in the assay on HGGX6. The growth inhibition in the assay on HNSC is 12.4%; in the assay with SUDIPGIV, -1.28%; in the assay on SUDIPGVI, -2.12%; with SUDIPGXIII it was -2.02%.

Regarding `CC(C)[N+]1(C)[C@@H]2CC[C@H]1C[C@@H](OC(=O)C(CO)c1ccccc1)C2` (some centres not stated), the growth inhibition with DIPGX29 is -0.758%; in the assay with DIPGX37 it was 3.5%; in the assay on DIPGX7 it was 0.48%; in the assay on DIPGX9, 0.945%; with HGGX39, 1.73%; with HGGX6 it was 2.16%. The growth inhibition in the assay with HNSC is -1.56%; in the assay with SUDIPGIV it was -0.725%; in the assay on SUDIPGVI it was 2.4%; with SUDIPGXIII, 0.743%.

With `Nc1[nH]cnc2ncnc1-2`, the growth inhibition with DIPGX29 was -2.79% and 0.888% and 0.703%; with DIPGX37, -2.72% and -1.28% and 1.74%; in the assay on DIPGX7 it was -0.783% and 2.97% and -0.884%; in the assay on DIPGX9 it was -3.07% and 2.41% and -1.07%; in the assay with HGGX39, -1.64% and 3.54% and 2.19%; in the assay with HGGX6 it was -4.48% and -0.101% and -1.37%. Also, the growth inhibition in the assay on SUDIPGIV was -2.98% and 0.339% and 0.701%; in the assay with SUDIPGVI it was -1.95% and 3.66% and 1.39%; in the assay with SUDIPGXIII, -0.991% and 0.292% and 0.516%.

For the compound `CC(=O)S[C@@H]1CC2=CC(=O)CC[C@]2(C)[C@H]2CC[C@@]3(C)[C@@H](CC[C@@]34CCC(=O)O4)[C@H]12`, the growth inhibition is 1.45% in the assay with DIPGX29; 4.15% in the assay with DIPGX37; 2.4% in the assay on DIPGX7; 1.65% in the assay on DIPGX9; 4.84% with HGGX39; 2.78% with HGGX6. In addition, the growth inhibition in the assay with HNSC came out at 1.61%; with SUDIPGIV, 1.73%; in the assay with SUDIPGVI, 2.19%; with SUDIPGXIII, 0.862%.

Consider `CCOC(=O)C1=C(COCCN)NC(C)=C(C(=O)OC)C1c1ccccc1Cl` (configuration not stated), for which the growth inhibition with DIPGX29 was 15% and 3.31%; in the assay on DIPGX37, 4.6% and -0.383%; in the assay on DIPGX7, 5.13% and -0.147%; with DIPGX9, 4.27% and -0.283%; with HGGX39 it was 6.07% and -2.96%; with HGGX6, 6.22% and 0.934%. In addition, the growth inhibition is 1.11% and -4.26% in the assay on SUDIPGIV; 3.83% and -2% in the assay with SUDIPGVI; 0.181% and 0.61% in the assay with SUDIPGXIII.

Regarding `O=C(c1ccccc1)c1ccc2n1CCC2C(=O)O` (configuration not stated), the growth inhibition was 1.07% in the assay on DIPGX29; -0.408% with DIPGX37; 0.977% in the assay with DIPGX7; -1.13% in the assay on DIPGX9; -0.11% with HGGX39; 1.54% with HGGX6. The growth inhibition with HNSC is -1.61%; in the assay on SUDIPGIV, -5.47%; with SUDIPGVI, 0.251%; in the assay with SUDIPGXIII, 0.0715%.
